Experimental data: PubChem BioAssay (NCATS)
A number with no mark means an inactive call. Inconclusive results are not listed. A call without a number means that no potency is given here. Calls of active or inactive are those of the source. Calls follow the shape of the dose curve; as a rule, active = well fitted curve in the direction sought with a large enough effect; inconclusive = small, poorly fitted or top-dose-only effect, or another doubt; inactive = no such curve, though single readings can be large; an effect the other way counts as inactive or inconclusive.

Assays:
[1] = system: Zika virus NS2B-NS3 protease (linked construct); test: Primary screen NINDS Rhodamine qHTS for Zika virus inhibitors (AID 1347160); also: nearly all actives have a fitted effect of over 55% in size; also: potency is read from the fitted curve at half-maximal effect
Method in brief: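 Rhodamine110-peptide cleavage (1.5 µM substrate) by 25 nM linked NS2B-NS3 enzyme at pH 8.0 (Tris, Tween 20), after 15 min RT preincubation with compounds; 15-min fluorescence change normalized to controls and Hill-fitted.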

[2] = OV-KATE Cancer Cell Toxicity qHTS against the NCATS CANVASS Library (AID 1347345); also: potency is read from the fitted curve at half-maximal effect
Method in brief: (§1)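 1000 cells/well; 4 h settle; 11-pnt titration; 72 h, 37 degrees C, 5% CO2; CellTiter-Glo, 15min RT; luminescence read.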

[3] = HPAF-II Cancer Cell Toxicity qHTS against the NCATS CANVASS Library (AID 1347346); also: nearly all actives have a fitted effect of over 55% in size; also: potency is read from the fitted curve at half-maximal effect; as to activity change, negative = cytotoxicity: series mostly up to about 38 µM
Method in brief: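 First, HPAF-II cells are plated (1000 cells/well) and held 4 h at 37 degrees C. Next, compounds are pin-transferred as an 11-point series. After 72 h, CellTiter-Glo is added and luminescence measured.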

[4] = UWB1.289 Cancer Cell Toxicity qHTS against the NCATS CANVASS Library (AID 1347347); also: nearly all actives have a fitted effect of over 60% in size; also: potency is read from the fitted curve at half-maximal effect; as to activity change, negative = cytotoxicity: series mostly up to about 38 µM
Method in brief: as §1

[5] = Panc-1005 Cancer Cell Toxicity qHTS against the NCATS CANVASS Library (AID 1347349); also: nearly all actives have a fitted effect of over 60% in size; also: potency is read from the fitted curve at half-maximal effect; as to activity change, negative = cytotoxicity: series mostly up to about 38 µM
Method in brief: as §1

[6] = U-118MG Cancer Cell Toxicity qHTS against the NCATS CANVASS Library (AID 1347351); also: potency is read from the fitted curve at half-maximal effect; as to activity change, negative = cytotoxicity: series mostly up to about 38 µM
Method in brief: as §1

[7] = COV-362 Cancer Cell Toxicity qHTS against the NCATS CANVASS Library (AID 1347352); also: potency is read from the fitted curve at half-maximal effect; as to activity change, negative = cytotoxicity: series mostly up to about 38 µM
Method in brief: (§2)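 First, 1000 cells go into each well and rest for 4 hours. Next, an 11-point dilution range is pinned in. Plates then incubate 72 hours before CellTiter-Glo addition and luminescence reading.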

[8] = A2780 Cisplatin Sensitive Ovarian Cancer Cell Toxicity qHTS against the NCATS CANVASS Library (AID 1347353); also: nearly all actives have a fitted effect of over 60% in size; also: potency is read from the fitted curve at half-maximal effect
Method in brief: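 Cells are plated at 750 per well and rest for 4 hours. Compounds are added across eleven concentrations, and incubated 72 hours before ATP is quantified by luminescence.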

[9] = UWB1.289-WTBRCA1 Cancer Cell Toxicity qHTS against the NCATS CANVASS Library (AID 1347354); also: potency is read from the fitted curve at half-maximal effect
Method in brief: as §2

[10] = HEK293 18hr Apoptosis Induction qHTS against the NCATS CANVASS Library (AID 1347357); also: potency is read from the fitted curve at half-maximal effect
Method in brief: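 Cells seeded at 500/well in DMEM + 10% FBS. Compounds pinned, 11 concentrations. 18 h, 37 degrees C/5% CO2. Caspase-Glo 3/7 added, 15 min RT dark, luminescence read.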

[11] = HEK293 12hr Apoptosis Induction qHTS against the NCATS CANVASS Library (AID 1347361); also: potency is read from the fitted curve at half-maximal effect
Method in brief: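 Cells are seeded, dosed with an 11-point compound series and incubated 12 hours. Caspase-3/7 activity is detected by luminescent DEVD-substrate reagent after 15 minutes at room temperature.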

[12] = qHTS for ATAD5 Agonist screened against the NCATS CANVASS Library (AID 1347367);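 also: luciferase reporter driven by ATAD5 which rises upon DNA damage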
Method in brief: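 HEK293T-ATAD5 luc reporter; 2000 cells/well; 5hr settle; cpd 11-pt qHTS; 16hr 37C 5% CO2 dark; viability by CellTiter-Fluor (AFC fluorescence); then luciferase luminescence, 30min RT.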

[13] = MCF7 Cancer Cell Toxicity qHTS against the NCATS CANVASS Library (AID 1347369); also: potency is read from the fitted curve at half-maximal effect; as to activity change, negative = cytotoxicity: series mostly up to about 46 µM
Method in brief: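 Cells seeded at 500/well, then compound pinned. Plates incubated 72 hr at 37C, 5% CO2. CellTiterGlo added; luminescence read.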

[14] = qHTS for ATAD5 Antagonist screened against the NCATS CANVASS Library (AID 1347370); also: nearly all actives have a fitted effect of over 65% in size; also: potency is read from the fitted curve at half-maximal effect;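 as to activity change, negative = inhibition: HEK293T cells carrying an ATAD5 luciferase reporter co-treated with 10 µM 5-fluorouridine; series mostly up to about 46 µM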
Method in brief: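 Compounds (11-point) co-dosed with 10 µM 5-FUrd for 16 h at 37 °C onto HEK293T-ATAD5 luciferase reporter cells. Viability measured by CellTiter-Fluor fluorescence, then ATAD5 reporter signal by luminescence.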

[15] = J3T Cancer Cell Toxicity qHTS against the NCATS CANVASS Library (AID 1347371); also: potency is read from the fitted curve at half-maximal effect;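 as to activity change, negative = cytotoxicity: J3T is a canine glioma cancer cell line seeded at 500 cells per well; series mostly up to about 46 µM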
Method in brief: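 Luminescence from CellTiterGlo, reporting cellular ATP, serves as the viability measure after 72 hr compound treatment of J3T canine glioma cells seeded at 500 cells/well.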

[16] = biological target: Nuclear receptor subfamily 1 group I member 3 (Homo sapiens) (UniProt Q14994); test: qHTS for Constitutive Androstane Receptor (CAR) Agonist screened against the NCATS CANVASS Library (AID 1347373);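 also: every well also contained 1.5 µM PK11195 alongside the test compound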
Method in brief: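 Cells were plated and allowed to attach for 4hr, then dosed with compound in an 11-point series alongside 1.5uM PK11195. After 24hr at 37C, viability was measured fluorometrically and CAR-driven CYP2B6 reporter luminescence was recorded.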

[17] = qHTS for Inflammasome Signaling Inhibitors: IL-1-beta AlphaLISA screen against the NCATS CANVASS Library (AID 1347379);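 also: human THP-1 cells primed with LPS then triggered with ATP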;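 as to activity change, negative = inhibition: secreted IL-1B measured as AlphaLISA emission at 615 nm; lower signal means less IL-1B release which is the wanted effect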
Method in brief: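 Secreted IL-1B from human THP-1 cells quantified by AlphaLISA 16 hr after compound addition (final up to 57.5 uM). A 1 hr compound pretreatment preceded inflammasome activation with 250 ng/mL LPS plus 1.25 mM ATP (final).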

[18] = Inflammasome Signaling qHTS Counterscreen: IL-1-beta AlphaLISA counterscreen against the NCATS CANVASS Library (AID 1347381);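 also: cell-free check with purified IL-1β in medium and no THP-1 cells; series mostly up to about 57 µM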
Method in brief: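 Purified IL-1-beta (4 pg/well) + compound, 11-pt conc. series; acceptor beads 6 ug/mL + biotin-Ab 0.6 nM final, 1 h RT; SA-donor 24 ug/ml final, 30 min dark RT; read ex 680/em 615.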

[19] = Cytotoxicity qHTS for assessment of Hepg2 cells membrane integrity screened against the NCATS CANVASS Library (AID 1347387)
Method in brief: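 Cells were seeded at 2000 per well and left overnight to attach. Compounds were pin-transferred to give 0.59 nM - 46 uM in an 11-point series and incubated 5 hr at 37C. CytoTox-ONE reagent was added and, after 10 min at room temperature, fluorescence (ex 560, em 590 nm) was read.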

[20] = Vero-766 cells viability qHTS against the NCATS CANVASS Library: Counterscreen for Zika virus inhibition assay (AID 1347394); also: nearly all actives have a fitted effect of over 60% in size; also: potency is read from the fitted curve at half-maximal effect; as to activity change, negative = cytotoxic: series mostly up to about 46 µM
Method in brief: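 Vero 766, no virus; 1000 cells/well; o/n attach; cpd 11-pt; 72 h, 37C, 5% CO2; CTG luminescence; cell-free media wells = 100% inhibition.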

Sequence of Nuclear receptor subfamily 1 group I member 3 (Homo sapiens) (Q14994 whole entry, looked up): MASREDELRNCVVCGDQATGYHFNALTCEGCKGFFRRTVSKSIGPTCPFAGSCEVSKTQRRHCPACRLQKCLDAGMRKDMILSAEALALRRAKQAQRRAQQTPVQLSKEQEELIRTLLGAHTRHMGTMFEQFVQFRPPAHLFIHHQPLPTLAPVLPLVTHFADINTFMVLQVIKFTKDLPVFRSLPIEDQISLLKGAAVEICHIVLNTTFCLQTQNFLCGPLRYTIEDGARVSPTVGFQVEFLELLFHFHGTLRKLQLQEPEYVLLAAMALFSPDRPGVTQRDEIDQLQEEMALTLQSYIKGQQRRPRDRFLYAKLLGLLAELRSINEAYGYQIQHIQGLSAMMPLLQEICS

Question: With O=Cc1ccc2n1C[C@@]1(C[C@H](O)[C@@H](CO)O1)OC2 as the compound, how does the Potency [1] read?
Answer: inactive

Question: And the Potency [2]?
Answer: inactive

Question: And the Potency [3]?
Answer: inactive

Question: What about the Potency [4] of the same compound?
Answer: inactive

Question: And the Potency [5]?
Answer: inactive

Question: What about the Potency [6] of the same compound?
Answer: inactive

Question: What about the Potency [7] of the same compound?
Answer: inactive

Question: And the Potency [8]?
Answer: inactive

Question: And the Potency [9]?
Answer: inactive

Question: And the Potency [10]?
Answer: inactive

Question: What about the Potency [11] of the same compound?
Answer: inactive

Question: What about the Potency [12] of the same compound?
Answer: inactive

Question: And the Potency [13]?
Answer: inactive

Question: And the Potency [14]?
Answer: inactive

Question: What about the Potency [15] of the same compound?
Answer: inactive

Question: And the outcome [16]?
Answer: inactive

Question: And the Potency [17]?
Answer: inactive

Question: And the outcome [18]?
Answer: inactive

Question: What about the outcome [19] of the same compound?
Answer: inactive

Question: And the Potency [20]?
Answer: inactive

Question: Which Potency [1] does the source give for COc1ccc([C@@H]2c3cc(OC)c(OC)cc3C(=O)[C@H](C)C2C)cc1OC (stereo partly specified) here?
Answer: inactive

Question: And the activity change, negative = cytotoxicity [2]?
Answer: -0.626% [at 7.64 µM]

Question: And the activity change, negative = cytotoxicity [3]?
Answer: 3.84% [at 7.64 µM]

Question: What about the activity change, negative = cytotoxicity [4] of the same compound?
Answer: 3.43% [at 7.64 µM]

Question: What about the activity change, negative = cytotoxicity [5] of the same compound?
Answer: 1.86% [at 7.64 µM]

Question: And the activity change, negative = cytotoxicity [6]?
Answer: 3.5% [at 7.64 µM]

Question: What about the activity change, negative = cytotoxicity [7] of the same compound?
Answer: -1.95% [at 7.64 µM]

Question: What about the outcome [8] of the same compound?
Answer: inactive [at 9.19 µM]

Question: And the outcome [9]?
Answer: inactive [at 7.64 µM]

Question: What about the caspase activation [10] of the same compound?
Answer: 3.8% [at 9.19 µM]

Question: What about the caspase activation [11] of the same compound?
Answer: 2.92% [at 9.19 µM]

Question: And the activation [12]?
Answer: -0.416% [at 9.19 µM]

Question: What about the activity change, negative = cytotoxicity [13] of the same compound?
Answer: -14.7% [at 9.17 µM]

Question: What about the activity change, negative = inhibition [14] of the same compound?
Answer: -23.2% [at 9.19 µM]

Question: And the outcome [15]?
Answer: inactive [at 9.19 µM]

Question: And the activation [16]?
Answer: 1.07% [at 9.19 µM]

Question: And the outcome [17]?
Answer: inactive [at 11.5 µM]

Question: And the activity change, negative = inhibition [18]?
Answer: -8.6% [at 11.5 µM]

Question: And the cytotoxicity (LDH release) [19]?
Answer: 0.689 [at 9.19 µM]

Question: What about the activity change, negative = cytotoxic [20] of the same compound?
Answer: -18.3% [at 9.19 µM]

Question: Which Potency [1] does the source give for CC(=O)O[C@@H]1C=C2C(=O)OC[C@]2(O)[C@@]2(C)CCCC(C)(C)[C@H]12 here?
Answer: 19.6 µM (active)

Question: And the Potency [2]?
Answer: 5.94 µM (active)

Question: What about the Potency [3] of the same compound?
Answer: 13.3 µM (active)

Question: What about the Potency [4] of the same compound?
Answer: 10.6 µM (active)

Question: And the Potency [5]?
Answer: 6.68 µM (active)

Question: What about the Potency [6] of the same compound?
Answer: 18.8 µM (active)

Question: What about the Potency [7] of the same compound?
Answer: 8.38 µM (active)

Question: What about the Potency [8] of the same compound?
Answer: 1.32 µM (active)

Question: And the Potency [9]?
Answer: 21.1 µM (active)

Question: And the Potency [10]?
Answer: 26.4 µM (active)

Question: What about the Potency [12] of the same compound?
Answer: inactive

Question: And the outcome [16]?
Answer: inactive

Question: What about the Potency [17] of the same compound?
Answer: 10.9 µM (active)

Question: And the outcome [18]?
Answer: inactive

Question: And the Potency [20]?
Answer: 16.6 µM (active)

Question: Which Potency [1] does the source give for CCC1=C2CCCN3C(=O)O[C@H]([C@H]1OC(C)=O)[C@H]23 here?
Answer: inactive

Question: What about the Potency [2] of the same compound?
Answer: inactive

Question: And the Potency [3]?
Answer: inactive

Question: What about the Potency [4] of the same compound?
Answer: inactive

Question: And the Potency [5]?
Answer: inactive

Question: What about the Potency [6] of the same compound?
Answer: inactive

Question: What about the Potency [7] of the same compound?
Answer: inactive

Question: And the Potency [8]?
Answer: inactive

Question: What about the Potency [9] of the same compound?
Answer: inactive

Question: And the Potency [10]?
Answer: inactive

Question: And the Potency [11]?
Answer: inactive

Question: What about the Potency [12] of the same compound?
Answer: inactive

Question: And the Potency [13]?
Answer: inactive

Question: What about the Potency [14] of the same compound?
Answer: inactive

Question: And the Potency [15]?
Answer: inactive

Question: And the outcome [16]?
Answer: inactive

Question: What about the Potency [17] of the same compound?
Answer: inactive

Question: And the outcome [18]?
Answer: inactive

Question: And the outcome [19]?
Answer: inactive

Question: What about the Potency [20] of the same compound?
Answer: inactive

Question: Which Potency [1] does the source give for C=C[C@]1(C)CC[C@@H]([C@H](C)C(=O)OCC)O1 here?
Answer: 27.2 µM (active)

Question: What about the Potency [2] of the same compound?
Answer: inactive

Question: And the Potency [3]?
Answer: inactive

Question: What about the Potency [4] of the same compound?
Answer: inactive

Question: What about the Potency [5] of the same compound?
Answer: inactive

Question: What about the Potency [6] of the same compound?
Answer: inactive

Question: And the Potency [7]?
Answer: inactive

Question: And the Potency [9]?
Answer: inactive

Question: What about the Potency [10] of the same compound?
Answer: inactive

Question: And the Potency [11]?
Answer: inactive

Question: And the Potency [12]?
Answer: inactive

Question: What about the Potency [13] of the same compound?
Answer: inactive

Question: And the Potency [14]?
Answer: inactive

Question: And the Potency [15]?
Answer: inactive

Question: What about the outcome [16] of the same compound?
Answer: inactive

Question: And the Potency [17]?
Answer: inactive

Question: And the outcome [18]?
Answer: inactive

Question: And the outcome [19]?
Answer: inactive

Question: And the Potency [20]?
Answer: inactive

Question: With C=C(C)C(=O)O[C@H]1C[C@H](C)[C@@H](OC(C)=O)CC[C@@]2(C)O[C@@H]2[C@H]2OC(=O)C(COC(C)=O)=C12 as the compound, how does the Potency [1] read?
Answer: 31.1 µM (active)

Question: And the Potency [2]?
Answer: 4.2 µM (active)

Question: And the Potency [3]?
Answer: 11.9 µM (active)

Question: And the Potency [4]?
Answer: 6.66 µM (active)

Question: And the Potency [5]?
Answer: 6.68 µM (active)

Question: And the Potency [7]?
Answer: inactive

Question: What about the Potency [8] of the same compound?
Answer: 0.833 µM (active)

Question: And the Potency [9]?
Answer: 7.47 µM (active)

Question: What about the Potency [10] of the same compound?
Answer: 9.35 µM (active)

Question: And the Potency [11]?
Answer: 9.35 µM (active)

Question: And the Potency [13]?
Answer: 23.4 µM (active)

Question: What about the Potency [14] of the same compound?
Answer: 16.6 µM (active)

Question: And the Potency [15]?
Answer: 6.62 µM (active)

Question: And the outcome [16]?
Answer: inactive

Question: And the Potency [17]?
Answer: 9.68 µM (active)

Question: What about the outcome [18] of the same compound?
Answer: inactive

Question: And the outcome [19]?
Answer: inactive
